The results in this text go back to PubChem BioAssay (EPA / NIEHS).

Activity calls are given as the source filed them. The calls were made as follows: active = hit-call score of the fitted dose curve at least 0.9, where 1 is the maximum; inactive = score below 0.9.

This test can be described thus: ATG_GATA_CIS: Attagene CIS-FACTORIAL HepG2 Assay for human GATA Binding Protein (AID 2282944). The note with it: HepG2 GATA cis-element reporter, Attagene multiplex mRNA; actives raise or lower the signal. The essentials: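 Read-out: fluorescent reporter mRNA fragments resolved by capillary electrophoresis after RT-PCR. Human liver HepG2 cells carried transiently transfected cis-regulated reporter constructs; chemicals incubated 24 h; gain or loss of signal fitted relative to DMSO.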
For `CCOP(=S)(OCC)SCn1nnc2ccccc2c1=O`, the outcome was inactive.
Consider `CC(C)(C)OOC(C)(C)C`, for which the compound was classed as inactive.
The value for `Nc1ccc(Sc2ccc(N)cc2)cc1` was “inactive”; that for `CN(C)C(=O)Cl` was “inactive”.
With `CCCCc1ccc(O)cc1`, the outcome was inactive.
Then `c1ccc(OP(Oc2ccccc2)Oc2ccccc2)cc1`, with “inactive”; and `CC(Cl)(Cl)C(=O)O`, with “inactive”.
For `OCC(F)(F)OC(F)(F)C(F)(F)OC(F)(F)C(F)(F)OC(F)(F)CO`, the outcome was inactive.
The value for `O=C(O)C1C(C(=O)O)C2(Cl)C(Cl)=C(Cl)C1(Cl)C2(Cl)Cl` (stereo not drawn) was “inactive”; that for `O=P1(N(CCCl)CCCl)NCCCO1` (stereo not drawn) was “inactive”; that for `O=C(O)C(F)(OC(F)(F)C(F)(F)C(F)(F)F)C(F)(F)F` (stereo not drawn) was “inactive”.
Then `CCCCc1ccccc1`, with “inactive”; and `N#Cc1cc([N+](=O)[O-])ccc1N`, with “inactive”.
